Screening data as filed in PubChem BioAssay.
Sampled rows, rich in hits. Any-hit rate of the full collection: about 0.83%.
Menin MLL FP TR: displaces Texas Red mutant MLL peptide from human menin; Menin + Texas Red MLL mutant peptide, fluorescence polarization; 0.23% of 270,000 active; Potency, µM (series often up to 61.6 µM), inactives show at the top dose FP activity change, negative = inhibition, hits mostly inhibitors; O00255; active = well fitted inhibition curve with a large enough effect in the polarisation, with a control signal flat, not every such curve was filed as active; inconclusive = small, poorly fitted or top-dose-only effect, or effect the other way, or a change in a side signal; inactive = no such curve, though single readings can be large or run the other way; the % refers to the polarisation; also: potency is read from the fitted curve at half-maximal effect; % of control where 0% means no effect
GLS inhibitor: glutaminase GLS (human) inhibition. O94925. GLS enzymatic activity, qHTS titration. Potency, µM (top dose mostly 45.5 µM), without a hit: top-dose activity change, negative = inhibition, actives largely listed as inhibitors. 0.21% of 410,000 active. AID 624170; active = well fitted inhibition curve with a large enough effect; inconclusive = small, poorly fitted or top-dose-only effect, or another doubt; inactive = no such curve, though single readings can be large or run the other way; also: potency is read from the fitted curve at half-maximal effect; % is scaled to controls: 0 for no effect and ±100 for the full control effect
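Two-point fluorescence kinetic (t0, 30 min RT) for hKGA; glutamate detected via glutamate oxidase–HRP–Amplex Red. Substrate: 1 mM L-glutamine solution; buffer 45 mM KH2PO4, pH 8.2.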
Menin-MLL FL inh: inhibitors of human menin-MLL interaction, wild-type MLL peptide; Fluorescence polarization, fluorescein-MLL peptide displacement from menin; 290,000 tested, under 10 active; AID 1766; FP activity change, % at 61.4 µM; active = well fitted curve in the direction sought with a large enough effect in the polarisation, not every such curve was filed as active; inconclusive = small, poorly fitted or top-dose-only effect, or effect the other way, or a change in a side signal; inactive = no such curve, though single readings can be large or run the other way; the % refers to the polarisation; also: % of control where 0% means no effect
Six1-Eya2 blk: Six1/Eya2 interaction inhibition; 0.56% of 360,000 active; AlphaScreen GST-Six1/His-Eya2 binding, biochemical; hits give low values; activity change, % (no concentration beside the values); Q15475+O00167; AID 651725; also: % is scaled to controls: 0 for no effect and ±100 for the full control effect
Target sequence (O00167 whole entry, looked up): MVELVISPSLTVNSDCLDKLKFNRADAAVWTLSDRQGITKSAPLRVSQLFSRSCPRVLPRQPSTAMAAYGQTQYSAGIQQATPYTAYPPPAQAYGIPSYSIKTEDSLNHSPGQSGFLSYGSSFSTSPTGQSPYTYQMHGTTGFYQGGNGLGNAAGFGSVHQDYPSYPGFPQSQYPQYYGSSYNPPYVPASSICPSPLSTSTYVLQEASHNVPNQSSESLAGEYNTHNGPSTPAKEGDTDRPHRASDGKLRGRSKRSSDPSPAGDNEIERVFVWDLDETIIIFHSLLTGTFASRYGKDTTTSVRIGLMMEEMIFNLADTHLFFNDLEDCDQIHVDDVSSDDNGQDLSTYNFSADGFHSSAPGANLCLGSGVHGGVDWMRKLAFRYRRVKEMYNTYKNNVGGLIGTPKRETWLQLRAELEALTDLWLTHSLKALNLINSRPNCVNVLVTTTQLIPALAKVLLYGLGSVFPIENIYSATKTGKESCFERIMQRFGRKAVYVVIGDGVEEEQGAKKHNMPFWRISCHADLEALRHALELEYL
Target sequence (Q15475 whole entry, looked up): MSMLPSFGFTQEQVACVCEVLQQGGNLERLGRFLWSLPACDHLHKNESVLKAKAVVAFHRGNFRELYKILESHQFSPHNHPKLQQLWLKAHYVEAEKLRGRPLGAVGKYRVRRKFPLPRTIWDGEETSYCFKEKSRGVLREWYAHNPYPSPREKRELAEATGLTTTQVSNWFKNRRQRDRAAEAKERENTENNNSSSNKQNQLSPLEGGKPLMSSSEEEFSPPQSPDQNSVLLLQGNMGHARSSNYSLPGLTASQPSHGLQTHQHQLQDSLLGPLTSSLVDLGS
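AlphaScreen with GST-Six1 and His-Eya2 (5X mix: 250 nM and 500 nM), glutathione donor and nickel acceptor beads; buffer 50 mM Tris pH 8.0, 300 mM NaCl, 1 mM TCEP; 1 h at 37 C in the dark.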
CtBP-E1A blk: inhibitors of CtBP/E1A interaction | AlphaScreen GST-E1A/His-CtBP binding, 1536-well; hits give low values | activity change, % (no concentration beside the values) | 0.49% of 340,000 active; also: % is scaled to controls: 0 for no effect and ±100 for the full control effect
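Protein mix (5X: 125 nM each GST-E1A, His-CtBP) was incubated with pinned compound 2 h at 37 deg C in dark, in 50 mM Tris pH 8.0 buffer with 300 mM NaCl. Glutathione donor and nickel acceptor beads followed; AlphaScreen signal read after 1 h.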
MLL CXXC-DNA inh: MLL CXXC-DNA interaction inhibition | Q03164 | MLL-CXXC / FITC-HOXA9 DNA fluorescence polarization | Potency, µM (series often up to 115 µM), for inactives: at the top dose activity change, negative = inhibition, most hits filed as inhibitors | 0.037% of 290,000 active | AID 2662; active = well fitted inhibition curve with a large enough effect in the polarisation, with a control signal flat, not every such curve was filed as active; inconclusive = small, poorly fitted or top-dose-only effect, or effect the other way, or a change in a side signal; inactive = no such curve, though single readings can be large or run the other way; the % refers to the polarisation; also: potency is read from the fitted curve at half-maximal effect
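Fluorescence polarization: 7 uM MLL-CXXC (stock) preincubated 5 min with compounds, then 50 nM fluorescein-HOX-A9 DNA (stock) added; 30 min ambient. Buffer 50 mM Tris-HCl pH 7.5, 50 mM NaCl, 1 mM DTT, 0.05% BSA.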
The depositor's hits bear a star; ? = inconclusive; · = not tested or not shown; [ ] = another dose, or the depositor's remark. Rule as the data show it, unless noted: active = activity change below about -65%; inconclusive = mostly about -30% to -63%; inactive = weaker than that.

SMILES	Menin MLL FP TR	GLS inhibitor	Menin-MLL FL inh	Six1-Eya2 blk	CtBP-E1A blk	MLL CXXC-DNA inh
CCCCc1ccc(NC(=O)Cn2nnc3sc4c(c3c2=O)CCC(C)C4)cc1 (centres undefined)	·	14.3%	·	·	·	·
C/C(=N\Nc1ncnc2sc(C)c(C)c12)c1ccccn1	2.6%	-1.3%	?	-73.4*	-94.0*	?
COc1ccnc2c1c(=O)n(Cc1ccc(Cl)cc1)c(=O)n2C	1.0%	?	2.5	-1.2	·	9.0%
CCCCCCCN(CC)CCCC(O)c1ccc(NS(C)(=O)=O)cc1 (centres undefined)	·	30.4%	·	·	·	·
CC(=O)NC(c1ccc(C)cc1)c1cc(Cl)c2cccnc2c1O (centres undefined)	-4.5%	-4.0%	2.2	?	-74.3*	-19.5%
CCOc1ccc(/C=N/Nc2nc(C)cs2)c(O)c1	?	17.8%	6.7	-67.5*	?	-6.0%
O=Cc1ccc2ccc3cccnc3c2n1	-13.2%	16.9%	-15.2	-68.6*	-93.4*	26.9%
Oc1cccc(C(Nc2ccccn2)c2ccc3cccnc3c2O)c1Cl (centres undefined)	·	89.4%	·	·	·	·
O=C(Nc1ccc2c(c1)nc1n2CCN(Cc2ccccc2)C1)c1cccs1	·	·	1.1	-79.6*	-87.2*	12.9%
Cc1nnc(N2CCC(C(=O)NCc3ccc(F)cc3)CC2)c2nn(-c3ccc(Cl)cc3)c(C)c12	·	-16.3%	·	·	·	·
O=C(N/N=C/c1ccc(O)cc1O)/C(=C/c1ccccc1)CCO	39.6%	-11.9%	11.1	-88.6*	-92.0*	9.8%
CCN(c1ccccc1)S(=O)(=O)c1ccc(NC(=O)c2cc(=O)c3cc(C)cc(C)c3o2)cc1	·	-1.1%	·	·	·	·
CC(CC=O)CCCC(C)(C)O (centres undefined)	-1.9%	6.9%	3.3	·	·	-4.6%
O=C(O)c1cccc(-n2sc3ccccc3c2=O)c1	·	8.91µM*	·	0.4	-0.9	·
Cc1ccc(-n2sc3ccccc3c2=O)cc1S(=O)(=O)N1CCCCC1	?	6.31µM*	5.1	?	?	10.2%
N#CC1(C#N)C(c2ccccc2)OC23CCCCC2C1(C#N)C(=N)O3 (centres undefined)	-10.2%	-1.9%	?	-8.3	-4.8	?
Cc1ccc(OCC(=O)c2cc(C)c(C)cc2C)c([N+](=O)[O-])n1	3.0%	-5.3%	-0.6	-3.6	-0.9	-3.3%
CO/N=C(\C(=O)N[C@@H]1C(=O)N2C(C(=O)OCOC(=O)C(C)(C)C)=C(C)CS[C@H]12)c1csc(N)n1	·	6.6%	·	·	·	·
CCCC1Cc2[nH]c(=O)c(C#N)cc2CO1 (centres undefined)	·	2.2%	0.3	8.4	-69.7*	4.4%
O=C(NNc1c2ccccc2nc2ccccc12)c1ccccc1Cl	?	4.7%	3.3	-25.3	-14.0	15.4%
CCCCC/C=C/C/C=C/CCCCCCCC(=O)NC(C)c1ccccc1 (centres undefined)	·	1.9%	·	·	·	·
O=C(NNc1c2ccccc2nc2ccccc12)c1ccccc1O	?	0.4%	-1.0	?	-72.5*	?
O=C(CSc1n[nH]c(=O)[nH]c1=O)Nc1ccc2c(c1)C(=O)c1ccccc1C2=O	·	51.6%	-0.7	-72.3*	-85.3*	?
Cc1ccc(/C=C/S(=O)(=O)NCC(=O)OCC(=O)Nc2ccc(C(=O)N(C)C)cc2)cc1	·	-0.7%	·	-8.9	-90.8*	·
CC(C)c1cnc2c(c1SCC(=O)Nc1ccccc1C(F)(F)F)c(=O)n(C)c(=O)n2C	·	0.1%	·	·	·	·
SMILES	Menin MLL FP TR	GLS inhibitor	Menin-MLL FL inh	Six1-Eya2 blk	CtBP-E1A blk	MLL CXXC-DNA inh
CCCCC(=O)NC(c1ccccc1)c1ccc2cccnc2c1O (centres undefined)	-13.8%	-11.3%	0.4	-66.3*	?	?
c1ccc(CNCCC(Cc2ccccc2)c2ccco2)cc1 (centres undefined)	·	5.8%	10.2	-23.7	3.3	-9.7%
O=C(CSc1nc2c(cnn2-c2ccc(F)cc2)c(=O)[nH]1)Nc1ccc(Br)cc1	·	7.94µM*	·	·	·	·
O=C(Cn1c(=O)n(-c2ccc(F)cc2)c(=O)c2sc3ccccc3c21)N1CCCC1	·	-12.4%	·	·	·	·
Cc1ccc(-c2csc3nc(SCC(=O)Nc4ccc(Cl)c(C(=O)O)c4)[nH]c(=O)c23)cc1	47.4%	51.0%	-1.1	-70.5*	·	28.0%
CO[C@]1(NC(=O)Cc2cccs2)C(=O)N2C(C(=O)O)=C(COC(N)=O)CS[C@H]21	1.9%[24.8 µM]	·	6.8[24.8 µM]	·	·	·
C=CCn1c(SCC(=O)Nc2ccc3c(c2)OCO3)nnc1-c1cc(Br)ccc1O	?	9.4%	-6.7	-84.6*	-92.2*	-4.5%
COc1ccnc2c1c(=O)n(Cc1ccc(Cl)cc1Cl)c(=O)n2C	18.6%	11.2µM*	3.7	-3.5	-6.6	12.3%
O=C(N/N=C(\c1ccccc1)c1cccnc1)c1cccc(F)c1	16.3%	-10.0%	3.4	-79.7*	-2.6	3.3%
Cc1cc(S(=O)(=O)Nc2nc(CN3CCOCC3)nc3sc4c(c23)CCC4)cc(C)c1C	·	?	·	-5.8	-10.7	·
O=c1c2ccccc2sn1-c1nccs1	-18.6%	1.26µM*	-3.2	-7.2	-8.4	6.1%
COc1ccc(NS(=O)(=O)c2cc(NC(=O)CCNC(C)=O)ccc2N2CCCCC2)cc1	·	12.5%	·	-1.6	-2.2	·
CC1CC=CC2C1C(=O)N(Cc1ccccc1)C2c1ccc(-c2ccc(F)cc2)cc1F (centres undefined)	-12.2%	·	-0.7	·	·	·
COc1ccc(NC(=O)COCc2cc(-c3cccs3)on2)cc1	·	-15.9%	·	·	·	·
CC1CCCN(c2ccc3nc4ccccc4c(=O)n3n2)C1 (centres undefined)	-7.4%	8.7%	-4.5	-66.6*	14.7	3.8%
CCCOc1ccc(CN(C(=O)c2cc(=O)c3ccc(C)cc3o2)C2CCS(=O)(=O)C2)cc1 (centres undefined)	·	10.9%	·	·	·	·
CCc1cccc2c1NC1(CCCC1)CC2C (centres undefined)	?	16.6%	9.3	-15.0	-12.5	-6.0%
Cc1ccnc2nc(C(=O)Nc3nc(-c4ccccn4)cs3)nn12	26.4%	-16.5%	0.2	-91.6*	-84.7*	-25.5%
NC(Cc1ccc(Cl)cc1)c1csc(Nc2cc(NCCCO)ncn2)n1 (centres undefined)	·	-12.3%	·	-69.6*	-78.3*	·
Cc1ccc(C)c(CSc2cn(CCNC(=O)c3cccs3)c3ccccc23)c1	·	6.2%	·	·	·	·
CN=c1scc(-c2ccccc2F)n1/N=C/c1ccc(O)c(O)c1O	?	-29.5%	17.4	-74.5*	?	20.8%
O=C(Nc1ccc(Cc2ccc(NC(=O)C3CC3)c(O)c2)cc1O)C1CC1	?	-1.5%	-0.2	-0.9	3.8	12.3%
O=C(O)c1ccc(CSc2nc3ccccc3c(=O)n2-c2ccccc2)cc1	?	11.1%	-0.6	1.1	·	-6.1%
